PubChem BioAssay (NCATS)
Inconclusive results are not listed. Activity calls are given as the source filed them. Calls follow the shape of the dose curve; as a rule, active = well fitted curve in the direction sought with a large enough effect; inconclusive = small, poorly fitted or top-dose-only effect, or another doubt; inactive = no such curve, though single readings can be large; an effect the other way counts as inactive or inconclusive.

Experiments:
[1] = tested on: MCC-13; assay: qHTS assay to identify novel small-molecules to repurpose for Merkel cell carcinoma treatment (AID 1296009); settings: MCC and control cell lines, CellTiter-Glo viability, 72 h; series mostly up to 46 µM; also: nearly all actives have a fitted effect of over 60% in size
In short: (§1)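 Cells were incubated with compound for 72 hr at 37 degree celsius before CellTiter-Glo addition. Luminescence was normalized with no-cell wells as full cytotoxicity and DMSO as baseline.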

[2] = tested on: MCC-26; assay: as above; settings: MCC and control cell lines, CellTiter-Glo viability, 72 h; series mostly up to 46 µM
In short: as §1

[3] = tested on: MKL-1; assay: as above; settings: MCC and control cell lines, CellTiter-Glo viability, 72 h; series mostly up to 46 µM
In short: as §1

[4] = tested on: MKL-2; assay: as above; settings: MCC and control cell lines, CellTiter-Glo viability, 72 h; series mostly up to 46 µM
In short: as §1

[5] = tested on: UISO; assay: as above; settings: MCC and control cell lines, CellTiter-Glo viability, 72 h; series mostly up to 46 µM
In short: as §1

[6] = tested on: WaGa; assay: as above; settings: MCC and control cell lines, CellTiter-Glo viability, 72 h; series mostly up to 46 µM
In short: as §1

[7] = tested on: C33A; assay: Primary qHTS to identify gynecologic anti-cancer compounds using libraries of approved drugs and bioactive compounds (AID 1345084); settings: Gynecologic cancer cell panel viability, ATPlite luminescence, 48 h; series mostly up to 57.5 µM; also: nearly all actives have a fitted effect of over 55% in size
In short: (§2)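 Five-concentration response, 48 h; readout is ATP-driven luciferase luminescence.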

[8] = tested on: CAOV3; assay: as above; settings: Gynecologic cancer cell panel viability, ATPlite luminescence, 48 h; series mostly up to 57.5 µM
In short: as §2

[9] = tested on: CASKI; assay: as above; settings: Gynecologic cancer cell panel viability, ATPlite luminescence, 48 h; series mostly up to 57.5 µM
In short: as §2

[10] = tested on: Es-2; assay: as above; settings: Gynecologic cancer cell panel viability, ATPlite luminescence, 48 h; series mostly up to 57.5 µM
In short: as §2

[11] = tested on: HeLa; assay: as above; settings: Gynecologic cancer cell panel viability, ATPlite luminescence, 48 h; series mostly up to 57.5 µM
In short: as §2

[12] = tested on: Hek293T; assay: as above; settings: Gynecologic cancer cell panel viability, ATPlite luminescence, 48 h, control line for the selectivity index; series mostly up to 57.5 µM
In short: as §2

[13] = tested on: JEG-3; assay: as above; settings: Gynecologic cancer cell panel viability, ATPlite luminescence, 48 h; series mostly up to 57.5 µM
In short: as §2

[14] = tested on: OV90; assay: as above; settings: Gynecologic cancer cell panel viability, ATPlite luminescence, 48 h; series mostly up to 57.5 µM
In short: as §2

[15] = tested on: PA-1; assay: as above; settings: Gynecologic cancer cell panel viability, ATPlite luminescence, 48 h; series mostly up to 57.5 µM
In short: as §2

[16] = tested on: SKOV3; assay: as above; settings: Gynecologic cancer cell panel viability, ATPlite luminescence, 48 h; series mostly up to 57.5 µM
In short: as §2

[17] = tested on: Tov-21-G; assay: as above; settings: Gynecologic cancer cell panel viability, ATPlite luminescence, 48 h; series mostly up to 57.5 µM
In short: as §2

[18] = tested on: Tov112D; assay: as above; settings: Gynecologic cancer cell panel viability, ATPlite luminescence, 48 h; series mostly up to 57.5 µM
In short: as §2
% is scaled to controls: 0 for no effect and ±100 for the full control effect.

COc1cc(C=O)ccc1O
inactive: Potency [1] | Potency [2] | Potency [3] | Potency [4] | Potency [5] | Potency [6] | Potency [7] | Potency [8] | Potency [9] | Potency [10] | Potency [11] | Potency [12] | Potency [13] | Potency [14] | Potency [15] | Potency [16] | Potency [17] | Potency [18]

Nc1nnnn1-c1ccccc1
inactive: Potency [1] | Potency [2] | Potency [3] | Potency [4] | Potency [5] | Potency [6] | Potency [7] | Potency [8] | Potency [9] | Potency [10] | Potency [11] | Potency [12] | Potency [13] | Potency [14] | Potency [15] | Potency [16] | Potency [17] | Potency [18]

CCCC(CCC)(C(=O)OCC)C(=O)OCC
inactive: Potency [1] | Potency [2] | Potency [3] | Potency [4] | Potency [5] | Potency [6] | Potency [7] | Potency [8] | Potency [9] | Potency [10] | Potency [11] | Potency [12] | Potency [13] | Potency [14] | Potency [15] | Potency [16] | Potency [17] | Potency [18]

CCCCCN(CCCOC)C(=O)C(CCC(=O)O)NC(=O)c1ccc(Cl)c(Cl)c1 (configuration not stated)
inactive: Potency [1] | Potency [2] | Potency [3] | Potency [4] | Potency [5] | Potency [6] | Potency [7] | Potency [8] | Potency [9] | Potency [10] | Potency [11] | Potency [12] | Potency [13] | Potency [14] | Potency [15] | Potency [16] | Potency [17] | Potency [18]

O=C(COCCOCCOCC(=O)Nc1c(I)cc(I)c(C(=O)O)c1I)Nc1c(I)cc(I)c(C(=O)O)c1I
inactive: Potency [1] | Potency [2] | Potency [3] | Potency [4] | Potency [5] | Potency [6] | Potency [7] | Potency [8] | Potency [9] | Potency [10] | Potency [11] | Potency [12] | Potency [13] | Potency [14] | Potency [15] | Potency [16] | Potency [17] | Potency [18]

Cc1onc(-c2ccccc2)c1C(=O)Cl
inactive: Potency [1] | Potency [2] | Potency [3] | Potency [4] | Potency [5] | Potency [6] | Potency [7] | Potency [8] | Potency [9] | Potency [10] | Potency [11] | Potency [12] | Potency [13] | Potency [14] | Potency [15] | Potency [16] | Potency [17] | Potency [18]

NCC[C@H](O)C(=O)N[C@@H]1C[C@H](N)[C@@H](O[C@H]2O[C@H](CN)[C@@H](O)[C@H](O)[C@@H]2O)[C@H](O)[C@@H]1O[C@H]1O[C@H](CO)[C@@H](O)[C@H](N)[C@@H]1O
inactive: activity change, negative = cytotoxicity [1] 1.29% [at 0.597 µM] | activity change, negative = cytotoxicity [2] 13.8% [at 0.597 µM] | activity change, negative = cytotoxicity [3] 9.09% [at 0.597 µM] | activity change, negative = cytotoxicity [4] 22.5% [at 0.597 µM] | activity change, negative = cytotoxicity [5] 23.5% [at 0.597 µM] | activity change, negative = cytotoxicity [6] 23.2% [at 0.597 µM] | activity change, negative = cytotoxicity [7] 13.2% [at 0.462 µM] | activity change, negative = cytotoxicity [8] 10.2% [at 0.462 µM] | activity change, negative = cytotoxicity [9] 11.8% [at 0.462 µM] | activity change, negative = cytotoxicity [10] -2.07% [at 0.462 µM] | activity change, negative = cytotoxicity [11] 16.7% [at 0.462 µM] | activity change, negative = cytotoxicity [12] 1.79% [at 0.462 µM] | activity change, negative = cytotoxicity [13] 1.19% [at 0.462 µM] | activity change, negative = cytotoxicity [14] -0.567% [at 0.462 µM] | activity change, negative = cytotoxicity [15] 20.2% [at 0.462 µM] | activity change, negative = cytotoxicity [16] 13.9% [at 0.462 µM] | activity change, negative = cytotoxicity [17] 7.33% [at 0.462 µM] | activity change, negative = cytotoxicity [18] 1.97% [at 0.462 µM]

O=C(O)C1CCC1
inactive: Potency [1] | Potency [2] | Potency [3] | Potency [4] | Potency [5] | Potency [6] | Potency [7] | Potency [8] | Potency [9] | Potency [10] | Potency [11] | Potency [12] | Potency [13] | Potency [14] | Potency [15] | Potency [16] | Potency [17] | Potency [18]

CO/N=C(/C(=O)N[C@@H]1C(=O)N2C(C(=O)O)=C(Cn3nnc(C)n3)CS[C@H]12)c1csc(N)n1
inactive: Potency [1] | Potency [2] | Potency [3] | Potency [4] | Potency [5] | Potency [6] | Potency [7] | Potency [8] | Potency [9] | Potency [10] | Potency [11] | Potency [12] | Potency [13] | Potency [14] | Potency [15] | Potency [16] | Potency [17] | Potency [18]

CN1CC(=O)N2[C@H](c3ccc4c(c3)OCO4)c3[nH]c4ccccc4c3C[C@@H]2C1=O
inactive: Potency [1] | Potency [2] | Potency [3] | Potency [4] | Potency [5] | Potency [6] | Potency [7] | Potency [8] | Potency [9] | Potency [10] | Potency [11] | Potency [12] | Potency [13] | Potency [14] | Potency [15] | Potency [16] | Potency [17] | Potency [18]

CO[C@]1(NC(=O)CSC(F)F)C(=O)N2C(C(=O)O)=C(CSc3nnnn3CCO)CO[C@H]21
inactive: Potency [1] | Potency [2] | Potency [3] | Potency [4] | Potency [5] | Potency [6] | Potency [7] | Potency [8] | Potency [9] | Potency [10] | Potency [11] | Potency [12] | Potency [13] | Potency [14] | Potency [15] | Potency [16] | Potency [17] | Potency [18]

CCCC(=O)O[C@]1(C(=O)COC(=O)CC)CC[C@H]2[C@@H]3CCC4=CC(=O)CC[C@]4(C)[C@H]3[C@@H](O)C[C@@]21C
inactive: Potency [1] | Potency [2] | Potency [3] | Potency [4] | Potency [5] | Potency [6] | Potency [7] | Potency [8] | Potency [9] | Potency [10] | Potency [11] | Potency [12] | Potency [13] | Potency [14] | Potency [15] | Potency [16] | Potency [17] | Potency [18]

CCCOc1ccc2c(c1)CC[C@@H]1[C@@H]2CC[C@]2(C)C(OC)CC[C@@H]12 (some centres not stated)
inactive: Potency [1] | Potency [2] | Potency [3] | Potency [4] | Potency [5] | Potency [6] | Potency [7] | Potency [8] | Potency [9] | Potency [10] | Potency [11] | Potency [12] | Potency [13] | Potency [14] | Potency [15] | Potency [16] | Potency [17] | Potency [18]

O=C(O)c1ccccc1S
inactive: Potency [1] | Potency [2] | Potency [3] | Potency [4] | Potency [5] | Potency [6] | Potency [7] | Potency [8] | Potency [9] | Potency [10] | Potency [11] | Potency [12] | Potency [13] | Potency [14] | Potency [15] | Potency [16] | Potency [17] | Potency [18]
